# Reference: PubChem BioAssay AID651602 (The Scripps Research Institute Molecular Screening Center, 2012)
# The whole screen tested about 360,000 compounds, of which about 950 (0.26%) were called active. Rule as the data show it: active = inhibition above about 11%; inactive = the rest. The entries come from a sample that favours actives as a whole.
# Experiment: growth loss of phage-infected E. coli, primary screen, RecBCD inhibitor project, absorbance, with phage, HTS (AID 651602)
# Details: at 11.9 µM, stronger effect = higher value
row,Structure (SMILES),inhibition
1,Cc1ccc(-n2c(-c3ccc([N+](=O)[O-])cc3)nc3ccccc3c2=O)cc1,0.89% (inactive)
2,COC(=O)C1=C(c2ccc(OCc3ccccc3)cc2)C[C@@H]2CC[C@H]1N2C(=O)NCc1cccc(F)c1,4.61% (inactive)
3,O=c1[nH]c(=O)n(-c2ccccc2)c(O)c1C=NC12CN3CN(CN(C3)C1)C2,1.36% (inactive)
4,Cc1cccc(-n2c(C)nc3cc(C(=O)N4CCC5(CC4)OCCO5)ccc32)c1,4.97% (inactive)
5,COc1ccc(N=Cc2c(O)n(C)c(=O)[nH]c2=O)cc1,0.79% (inactive)
6,C/C(=N/O)c1ccc2ccc3ccccc3c2c1,1.01% (inactive)
7,CCC1(C)CC(CCNCc2ccc(N(C)C)cc2)(c2ccc(F)cc2)CCO1 (stereo not given),4.38% (inactive)
8,O=[N+]([O-])c1cnc2ccc3ccccc3c2c1,18.9% (active)
9,N#CC1=C(N)Oc2c(c(=O)oc3ccccc23)C1c1ccccc1OC(=O)c1cccs1 (stereo not given),5.44% (inactive)
10,CCc1nnc(NS(=O)(=O)c2ccc(N=Cc3c(O)n(-c4ccccc4)c(=O)[nH]c3=O)cc2)s1,11.9% (active)
